Results: the supplement of paper PMC10849652
About 7,900 targets were measured; listed, in parts, are those with a hit and a random draw of the rest. About 0.6% of all pairs of compound and target were hits. Values without a mark were called inactive.

What follows are targets tested with c1cn2cc(-c3ccc4cn[nH]c4c3)nc(Nc3ccc(N4CCOCC4)cc3)c2n1 [entospletinib] (assay: log2 fold change, soluble protein after heating vs DMSO (PISA); higher = thermal stabilisation; K562 cells, 10 uM, 30 min; active = over 0.2 and 3.5 SD of the protein, either way, in both replicates (recomputed)).
Procedure, shortened: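 Quantification of soluble protein used TMTpro 16plex LC-MS/MS, with channel sums equalised. Samples were the supernatant after 21,000xg for 90 min of pooled aliquots from K562 cells (2×10^6 cells/mL) treated with 10 μM compound for 30 min, heated for 3 min over 48°C-58°C, and extracted in PBS with 0.5% NP-40 at 4°C. Values, from duplicates, describe thermal stability against control samples on a log2 fold-change scale.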

Sequence of UniProt Q86VR2 (Q86VR2 whole entry, looked up): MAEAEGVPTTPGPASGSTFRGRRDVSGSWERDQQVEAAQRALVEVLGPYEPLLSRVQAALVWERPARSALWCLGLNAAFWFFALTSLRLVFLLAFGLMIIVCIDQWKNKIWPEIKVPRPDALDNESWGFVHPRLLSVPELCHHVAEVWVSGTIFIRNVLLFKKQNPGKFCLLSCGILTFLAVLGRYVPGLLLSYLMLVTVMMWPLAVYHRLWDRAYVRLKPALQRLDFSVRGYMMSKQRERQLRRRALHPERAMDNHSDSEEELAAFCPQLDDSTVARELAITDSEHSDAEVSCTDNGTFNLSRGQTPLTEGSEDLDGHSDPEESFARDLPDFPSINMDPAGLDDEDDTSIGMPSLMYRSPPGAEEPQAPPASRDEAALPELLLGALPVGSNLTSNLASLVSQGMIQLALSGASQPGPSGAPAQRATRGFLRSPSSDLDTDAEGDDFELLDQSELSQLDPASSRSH
Sequence of UniProt Q9NRX5 (Q9NRX5 whole entry, looked up): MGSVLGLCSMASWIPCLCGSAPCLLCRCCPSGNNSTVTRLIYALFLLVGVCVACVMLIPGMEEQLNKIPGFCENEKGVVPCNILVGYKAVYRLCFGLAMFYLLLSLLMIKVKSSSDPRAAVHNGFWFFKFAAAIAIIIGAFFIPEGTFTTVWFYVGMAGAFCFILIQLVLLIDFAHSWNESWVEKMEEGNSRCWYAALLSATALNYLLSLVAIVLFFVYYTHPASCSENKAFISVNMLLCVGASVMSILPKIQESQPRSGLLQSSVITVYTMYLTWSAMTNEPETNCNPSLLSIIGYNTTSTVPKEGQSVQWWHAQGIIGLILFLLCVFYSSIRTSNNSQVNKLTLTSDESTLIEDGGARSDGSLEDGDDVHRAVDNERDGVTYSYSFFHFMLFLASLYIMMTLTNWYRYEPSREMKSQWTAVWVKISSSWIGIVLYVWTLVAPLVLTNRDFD
Sequence of UniProt Q13464 (Q13464 whole entry, looked up): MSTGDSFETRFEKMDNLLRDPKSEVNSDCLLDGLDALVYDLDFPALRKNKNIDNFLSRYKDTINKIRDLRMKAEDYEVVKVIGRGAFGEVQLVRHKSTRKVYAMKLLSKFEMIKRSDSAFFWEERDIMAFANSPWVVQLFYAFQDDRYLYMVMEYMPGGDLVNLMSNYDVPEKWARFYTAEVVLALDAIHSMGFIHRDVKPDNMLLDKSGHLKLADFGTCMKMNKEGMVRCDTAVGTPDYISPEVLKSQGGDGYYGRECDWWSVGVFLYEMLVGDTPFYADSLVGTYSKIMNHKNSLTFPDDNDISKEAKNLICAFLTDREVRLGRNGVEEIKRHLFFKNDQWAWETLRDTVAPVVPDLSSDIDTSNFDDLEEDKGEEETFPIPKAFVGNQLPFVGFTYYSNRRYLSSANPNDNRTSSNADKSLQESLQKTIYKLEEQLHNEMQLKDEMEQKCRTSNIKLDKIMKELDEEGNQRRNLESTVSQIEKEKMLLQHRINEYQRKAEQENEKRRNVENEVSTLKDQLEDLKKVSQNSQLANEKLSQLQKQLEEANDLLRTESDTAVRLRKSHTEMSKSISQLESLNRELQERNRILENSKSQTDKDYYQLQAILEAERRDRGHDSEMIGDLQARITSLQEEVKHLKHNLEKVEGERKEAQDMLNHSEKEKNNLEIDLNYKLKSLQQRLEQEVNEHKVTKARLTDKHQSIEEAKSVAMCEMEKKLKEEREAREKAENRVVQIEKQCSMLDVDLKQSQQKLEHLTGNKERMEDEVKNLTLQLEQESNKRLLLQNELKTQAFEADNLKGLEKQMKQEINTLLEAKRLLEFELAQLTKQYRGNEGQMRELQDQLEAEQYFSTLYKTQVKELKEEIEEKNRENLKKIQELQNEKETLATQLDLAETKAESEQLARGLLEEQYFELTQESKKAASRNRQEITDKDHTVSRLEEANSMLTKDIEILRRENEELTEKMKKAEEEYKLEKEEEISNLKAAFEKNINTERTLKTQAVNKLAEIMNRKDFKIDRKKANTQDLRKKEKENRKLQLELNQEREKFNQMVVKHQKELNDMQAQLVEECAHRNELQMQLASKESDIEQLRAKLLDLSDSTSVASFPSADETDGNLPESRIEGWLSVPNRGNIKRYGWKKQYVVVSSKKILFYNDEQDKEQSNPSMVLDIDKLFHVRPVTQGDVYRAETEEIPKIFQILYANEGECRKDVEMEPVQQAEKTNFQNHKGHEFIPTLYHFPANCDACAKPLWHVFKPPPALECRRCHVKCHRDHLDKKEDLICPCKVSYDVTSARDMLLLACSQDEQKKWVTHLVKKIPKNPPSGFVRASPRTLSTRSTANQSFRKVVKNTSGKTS
Sequence of UniProt Q96GF1 (Q96GF1 whole entry, looked up): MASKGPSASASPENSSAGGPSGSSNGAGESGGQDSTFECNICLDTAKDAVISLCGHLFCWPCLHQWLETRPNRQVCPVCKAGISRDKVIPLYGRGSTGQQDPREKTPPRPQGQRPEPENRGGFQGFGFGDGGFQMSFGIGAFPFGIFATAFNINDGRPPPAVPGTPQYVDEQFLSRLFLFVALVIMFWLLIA
Sequence of UniProt Q9NQG5 (Q9NQG5 whole entry, looked up): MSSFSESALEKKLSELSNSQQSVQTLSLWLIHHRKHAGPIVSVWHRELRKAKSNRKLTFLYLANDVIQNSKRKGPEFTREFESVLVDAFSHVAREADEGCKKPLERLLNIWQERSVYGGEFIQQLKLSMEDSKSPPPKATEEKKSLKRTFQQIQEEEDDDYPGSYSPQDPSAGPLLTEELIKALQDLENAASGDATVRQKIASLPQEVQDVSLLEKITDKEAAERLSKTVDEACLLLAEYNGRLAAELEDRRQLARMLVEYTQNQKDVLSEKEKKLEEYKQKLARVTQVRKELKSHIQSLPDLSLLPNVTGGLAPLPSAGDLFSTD
Sequence of UniProt Q8TD22 (Q8TD22 whole entry, looked up): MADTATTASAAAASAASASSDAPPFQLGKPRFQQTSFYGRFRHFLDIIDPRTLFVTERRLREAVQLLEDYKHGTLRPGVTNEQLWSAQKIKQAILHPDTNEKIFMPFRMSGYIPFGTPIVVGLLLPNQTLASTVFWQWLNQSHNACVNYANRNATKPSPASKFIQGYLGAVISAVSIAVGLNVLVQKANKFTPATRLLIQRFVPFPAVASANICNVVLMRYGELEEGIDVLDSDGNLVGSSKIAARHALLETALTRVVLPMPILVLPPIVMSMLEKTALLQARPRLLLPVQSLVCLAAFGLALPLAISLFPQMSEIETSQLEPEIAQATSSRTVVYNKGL
Sequence of UniProt O00584 (O00584 whole entry, looked up): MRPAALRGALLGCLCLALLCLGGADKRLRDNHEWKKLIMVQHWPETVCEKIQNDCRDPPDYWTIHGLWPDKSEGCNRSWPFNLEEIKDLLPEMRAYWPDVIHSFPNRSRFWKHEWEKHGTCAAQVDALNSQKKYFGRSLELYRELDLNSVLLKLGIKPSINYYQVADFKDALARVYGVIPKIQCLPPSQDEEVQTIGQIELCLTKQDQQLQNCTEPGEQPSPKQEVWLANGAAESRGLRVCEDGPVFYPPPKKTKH
Sequence of UniProt Q9NSI8 (Q9NSI8 whole entry, looked up): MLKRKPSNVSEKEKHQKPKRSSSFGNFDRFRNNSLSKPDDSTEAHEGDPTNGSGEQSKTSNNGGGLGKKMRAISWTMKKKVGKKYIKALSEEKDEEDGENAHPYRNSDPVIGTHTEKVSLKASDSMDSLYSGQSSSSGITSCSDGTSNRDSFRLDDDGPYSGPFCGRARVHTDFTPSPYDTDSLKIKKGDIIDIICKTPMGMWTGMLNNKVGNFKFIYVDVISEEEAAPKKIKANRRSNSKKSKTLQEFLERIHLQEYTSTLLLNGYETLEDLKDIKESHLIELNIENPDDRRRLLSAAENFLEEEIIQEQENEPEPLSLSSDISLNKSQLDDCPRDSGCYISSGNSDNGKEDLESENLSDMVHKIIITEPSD
Sequence of UniProt Q9NW64 (Q9NW64 whole entry, looked up): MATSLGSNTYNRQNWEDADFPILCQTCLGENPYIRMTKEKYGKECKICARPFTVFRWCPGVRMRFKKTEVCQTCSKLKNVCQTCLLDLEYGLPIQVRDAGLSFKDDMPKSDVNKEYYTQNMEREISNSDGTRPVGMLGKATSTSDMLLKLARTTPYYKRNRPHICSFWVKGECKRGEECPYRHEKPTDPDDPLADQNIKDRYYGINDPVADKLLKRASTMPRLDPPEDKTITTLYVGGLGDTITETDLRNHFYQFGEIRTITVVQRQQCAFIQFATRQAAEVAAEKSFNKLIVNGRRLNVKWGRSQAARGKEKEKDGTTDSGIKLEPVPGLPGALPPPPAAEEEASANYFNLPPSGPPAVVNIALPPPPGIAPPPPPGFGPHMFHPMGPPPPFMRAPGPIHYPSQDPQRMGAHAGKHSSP
Sequence of UniProt Q9BUV8 (Q9BUV8 whole entry, looked up): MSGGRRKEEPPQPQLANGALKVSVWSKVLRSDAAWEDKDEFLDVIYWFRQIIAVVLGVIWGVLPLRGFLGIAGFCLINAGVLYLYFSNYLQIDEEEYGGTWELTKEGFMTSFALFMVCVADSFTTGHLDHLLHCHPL
Sequence of UniProt O95470 (O95470 whole entry, looked up): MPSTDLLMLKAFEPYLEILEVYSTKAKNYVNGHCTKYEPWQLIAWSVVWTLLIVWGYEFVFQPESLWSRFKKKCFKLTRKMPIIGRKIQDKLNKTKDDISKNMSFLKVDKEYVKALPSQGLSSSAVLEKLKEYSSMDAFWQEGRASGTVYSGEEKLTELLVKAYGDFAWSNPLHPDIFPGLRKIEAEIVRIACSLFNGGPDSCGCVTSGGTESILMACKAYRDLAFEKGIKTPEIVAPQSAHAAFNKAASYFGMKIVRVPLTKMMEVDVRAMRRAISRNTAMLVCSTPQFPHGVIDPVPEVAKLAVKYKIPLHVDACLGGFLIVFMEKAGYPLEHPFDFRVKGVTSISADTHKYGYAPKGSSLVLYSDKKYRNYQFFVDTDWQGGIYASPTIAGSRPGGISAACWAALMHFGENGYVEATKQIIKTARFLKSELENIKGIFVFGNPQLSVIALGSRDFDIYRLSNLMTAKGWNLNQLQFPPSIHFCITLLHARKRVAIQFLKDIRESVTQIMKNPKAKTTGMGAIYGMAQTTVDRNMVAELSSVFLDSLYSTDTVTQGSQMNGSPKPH

Compared with SEC23IP (UniProt Q9Y6Y8), RARS (UniProt P54136) is higher in log2 fold change: -0.06 for the first, 0.165 for the second.

RAP1GDS1 isoform 5 (UniProt P52306) and SHROOM2 (UniProt Q13796) are within 0.2 log units of each other in log2 fold change: -0.025 for the first, -0.173 for the second.

RRP12 (UniProt Q5JTH9) and RAD50, A0A494C0Y7 are within 0.2 log units of each other in log2 fold change: -0.132 for the first, -0.108 for the second.

RETREG3 (UniProt Q86VR2) and SLC18B1 (UniProt Q6NT16) are within 0.2 log units of each other in log2 fold change: 0.015 for the first, 0.027 for the second.

RNASET2 (UniProt O00584) and SCCPDH (UniProt Q8NBX0) are within 0.2 log units of each other in log2 fold change: 0.05 for the first, 0.076 for the second.

Going from SH2D1B (UniProt O14796) to RHEB (UniProt Q15382), the log2 fold change rises from -0.372 to -0.073.

SAMSN1 isoform 3 (UniProt Q9NSI8) and SGPL1 (UniProt O95470) are within 0.2 log units of each other in log2 fold change: -0.058 for the first, -0.017 for the second.

RNASEH2A (UniProt O75792) and RAB3IL1 (UniProt Q8TBN0) are within 0.2 log units of each other in log2 fold change: 0.011 for the first, 0.005 for the second.

SFXN5 (UniProt Q8TD22) and SDHAF2 (UniProt Q9NX18) are within 0.2 log units of each other in log2 fold change: 0.01 for the first, 0.001 for the second.

Compared with SCAMP2 (UniProt H3BUB6), RAB5IF isoform 5 (UniProt Q9BUV8) is lower in log2 fold change: 0.154 for the first, -0.086 for the second.

RPRD1B (UniProt Q9NQG5) and RPS25 (UniProt P62851) are within 0.2 log units of each other in log2 fold change: 0.037 for the first, 0.075 for the second.

ROCK1 (UniProt Q13464) and RPS12 (UniProt P25398) are within 0.2 log units of each other in log2 fold change: -0.009 for the first, 0.055 for the second.

RBM22 (UniProt Q9NW64) and RBM12 (UniProt Q9NTZ6) are within 0.2 log units of each other in log2 fold change: -0.015 for the first, -0.055 for the second.

RETSAT (UniProt Q6NUM9) and ROR2 (UniProt Q01974) are within 0.2 log units of each other in log2 fold change: -0.006 for the first, -0.025 for the second.

Going from RCN3 (UniProt Q96D15) to REL (UniProt Q04864), the log2 fold change rises from -0.156 to 0.054.

Compared with SCAMP2 (UniProt O15127), RIPK1 (UniProt Q13546) is higher in log2 fold change: -0.078 for the first, 0.135 for the second.

RNF41 (UniProt Q9H4P4) and RNF185 (UniProt Q96GF1) are within 0.2 log units of each other in log2 fold change: 0.044 for the first, 0.128 for the second.

RNF2 (UniProt Q99496) and SLC1A3 (UniProt P43003) are within 0.2 log units of each other in log2 fold change: -0.003 for the first, 0.028 for the second.

For SERINC1 (UniProt Q9NRX5), the log2 fold change was 0.022.

SDC3 (UniProt O75056) was tested, and the log2 fold change was -0.853 (active).
